In all, about 35,000 sequences were measured (“fluorescence intensity (a.u.)”: median about 10,000, highest 2% from about 52,000 on). What follows is part of a selection rich in the highest values, with near analogues and random picks from the rest.

The test deals with T1, OsWOX13 (Oryza sativa, UniProt Q5QMM3 1-267).
T1 sequence: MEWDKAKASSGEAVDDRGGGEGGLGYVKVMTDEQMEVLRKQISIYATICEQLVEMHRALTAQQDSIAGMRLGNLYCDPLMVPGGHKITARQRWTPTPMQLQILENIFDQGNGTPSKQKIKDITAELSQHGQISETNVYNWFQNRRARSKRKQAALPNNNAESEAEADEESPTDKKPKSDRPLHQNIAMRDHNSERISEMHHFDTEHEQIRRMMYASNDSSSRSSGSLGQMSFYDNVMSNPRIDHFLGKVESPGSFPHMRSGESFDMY
Kind of test: protein-binding microarray (RPBM); PBS, 2% BSA, 51.3 ng/ul salmon testes DNA, 50 uM zinc acetate, 200 nM TF, 25 C, 1 h; high values mean tight binding. The conditions noted are these: protein: recombinant; tags: N-terminal polyhistidine and DsRed monomer fusion (pET32a); label: CyDye5-dUTP incorporated in the synthesized complementary strand; 3' TTTTT single-stranded linker to array surface; dsDNA, one strand shown. Summed up:
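Binding signal here means per-feature fluorescence intensity in arbitrary units. The values were read on an Axon 4000B scanner after a custom Agilent array, double-stranded by primer extension with Cy5-dUTP, was incubated with 200 nM protein at 25 °C for 1 h in PBS with 2% BSA, salmon testes DNA and 50 µM zinc acetate, then washed. The proteins were transcription factors with an N-terminal polyhistidine tag and DsRed, expressed in E. coli BL21-CodonPlus and purified on Ni–NTA.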
As for “TGTATTTGATTGAAACTGTTCATACTATAAACATGCTGGGCGGAGTCACCTAGTGCAG”, the binding signal is 57900 fluorescence intensity (a.u.).
Take “CATTGATTGGCCAGCCGAGGTCTAGCCTCAACCTAGCGTGCGGAGTCACCTAGTGCAG”: the binding signal was 54800 fluorescence intensity (a.u.).
As for “TAAACTGATATAAGTGCCTAAATTTGGATTGAGGGTGGTGCGGAGTCACCTAGTGCAG”, the figure is 8300 fluorescence intensity (a.u.).
The same measure for “CACTGCAAATTAGATCTATATATAGTGAAACATTGTGAGACGGAGTCACCTAGTGCAG”: 6780 fluorescence intensity (a.u.).
The same measure for “CATAATTACCAGACATGTTAAATTTAATATATGGATGTATCGGAGTCACCTAGTGCAG”: 40800 fluorescence intensity (a.u.); for “TAATTAATTGATTAATGACTAAACTTGGCCATCAACCGCTCGGAGTCACCTAGTGCAG”: 64800 fluorescence intensity (a.u.); for “CCCAATTAAATAATGCCAATTGGGTTTGATCTAATGCTGGCGGAGTCACCTAGTGCAG”: 15200 fluorescence intensity (a.u.).
As to “ACATTTGTGATTTTCCTAGGTAATGGTGAGATTTTATAGGCGGAGTCACCTAGTGCAG”, the binding signal is 3220 fluorescence intensity (a.u.).
The same measure for “CCTCGCGCGCAGATAATTATCACAACTTATGGGGAGCTTGCGGAGTCACCTAGTGCAG”: 3290 fluorescence intensity (a.u.).
The same measure for “AGTGGCTGCCGAATTAATTGGATCGCGTGCTGCGTGCGTGCGGAGTCACCTAGTGCAG”: 5740 fluorescence intensity (a.u.); for “AATTTGAAATTTCAAACTTAATTTTAACATTGATTTTGAGCGGAGTCACCTAGTGCAG”: 6660 fluorescence intensity (a.u.).
On to “CACCCAATCACAATCCAACCCACGCCATTGCAACCAAATTCGGAGTCACCTAGTGCAG”, for which the binding signal is 4130 fluorescence intensity (a.u.).
As for “GTAGACTGATCACAATCTTTATTAGAATCGTTTAAGACACCGGAGTCACCTAGTGCAG”, the figure is 6090 fluorescence intensity (a.u.).
The same measure for “TGTTATTTCAATCTCAGGATTGAGTGCAAGCAATCTGTTTCGGAGTCACCTAGTGCAG”: 4210 fluorescence intensity (a.u.).
On to “ATTATTGATTTGATGAAACTAATTTAGTATTATAAATATTCGGAGTCACCTAGTGCAG”, for which the binding signal was 34600 fluorescence intensity (a.u.).
As for “TACTAATTTAGAGTATTAAACATAAACTAATAATAAAAGTCGGAGTCACCTAGTGCAG”, the figure is 9830 fluorescence intensity (a.u.); as for “GGATTTGATCGATTGGATTTCGATTTGGCCCGCGATTTGGCGGAGTCACCTAGTGCAG”, 4010 fluorescence intensity (a.u.).
In the case of “CTCAAGCTTAATTAAGCTCGTAATCTCATATAACCTCTTTCGGAGTCACCTAGTGCAG”, the binding signal is 57900 fluorescence intensity (a.u.).
As for “GTTAGTAATGTTGATTAGTGCATGGCTTATTTGGTTGCACCGGAGTCACCTAGTGCAG”, the figure is 15600 fluorescence intensity (a.u.).
For “AGCTAGGTCAATCATGCATGCATGAATATGTGGCCGAGTTCGGAGTCACCTAGTGCAG”, the binding signal was 3270 fluorescence intensity (a.u.).
Turning to “TCTAATTATTTGATATTAGTTATTTTCCTTAACATTCGTGCGGAGTCACCTAGTGCAG”, the binding signal is 49900 fluorescence intensity (a.u.).
In the case of “TTATAATTGACACTACGAGAATGGGTCTTTACTGCCGGTTCGGAGTCACCTAGTGCAG”, the binding signal was 57700 fluorescence intensity (a.u.).
“CGTCTAATTAAGCGTAGACGATCTGATTCGCTAGCTCGCACGGAGTCACCTAGTGCAG”: the binding signal is 10600 fluorescence intensity (a.u.).
The same measure for “ATTCTCTCTTTTGCTCGCTTTGTTCCCTTTTCTTTCTTTTCGGAGTCACCTAGTGCAG”: 3770 fluorescence intensity (a.u.); for “TTGTGACTTGACTTTGCCAATCTTAGTCTATTTTCTCGAGCGGAGTCACCTAGTGCAG”: 5270 fluorescence intensity (a.u.).
As for “TACTAATTACTACTAACCGTTAAAAGTAGCCGCCGGTTAACGGAGTCACCTAGTGCAG”, the figure is 17800 fluorescence intensity (a.u.).
As for “AATTGGCTTGGCTAATTAATTACTCCATTTGCGAACATGGCGGAGTCACCTAGTGCAG”, the figure is 4010 fluorescence intensity (a.u.); as for “GATTTAATTTATTTTGGTAATGATTTGTGGATGATTTTGGCGGAGTCACCTAGTGCAG”, 31600 fluorescence intensity (a.u.); as for “CCAAATTCATCTTAATGTTTGATTATGATCAGCATCTTATCGGAGTCACCTAGTGCAG”, 4610 fluorescence intensity (a.u.).
Consider “CTTTATAAATTGTGTCATCTACTCATGTGTGGTAGGTCAACGGAGTCACCTAGTGCAG”, for which the binding signal is 5450 fluorescence intensity (a.u.).
As for “GAATGATTGTGGATGATGAAATAAATACTGCTCTTGTCAGCGGAGTCACCTAGTGCAG”, the figure is 33400 fluorescence intensity (a.u.).
The same measure for “TCATGGTGATTGCGGCATGAGAGAGTGAGGGTTCTGCGAGCGGAGTCACCTAGTGCAG”: 10300 fluorescence intensity (a.u.); for “TTCTGCTGCACCTAATTAATTAAATTTCCCCGCTATAATTCGGAGTCACCTAGTGCAG”: 11300 fluorescence intensity (a.u.); for “ATAGATGAAGAATAAATATGATTGGTAGAGAAGAGAGATGCGGAGTCACCTAGTGCAG”: 25600 fluorescence intensity (a.u.).
On to “CTGATTGGTTAGTAAGAGAATGTTGGTGGTGAAGTTGTTACGGAGTCACCTAGTGCAG”, for which the binding signal was 29900 fluorescence intensity (a.u.).
The same measure for “AAACATTAATTAATACCATAATAGTTAGGTGACAATTGACCGGAGTCACCTAGTGCAG”: 27100 fluorescence intensity (a.u.); for “TGATTAATTAGCGAGAGTAATTAATTAATTATAGCCTGCGCGGAGTCACCTAGTGCAG”: 61600 fluorescence intensity (a.u.).
As to “AGCCTAATTAATCCATAATTAACATATGTTTACTGTAGCACGGAGTCACCTAGTGCAG”, the binding signal was 53000 fluorescence intensity (a.u.).
Turning to “ATCTAGAATTAGATGTGACATATCGTAGTACTATGAACCTCGGAGTCACCTAGTGCAG”, the binding signal is 4830 fluorescence intensity (a.u.).
The same measure for “TCTAAATTAATCTTTAGTTCTTGACCGCAAAATATGAAGCCGGAGTCACCTAGTGCAG”: 14800 fluorescence intensity (a.u.); for “TGGGAGATTGTATTAAACAGAGGAGAACGATGGCGAAAGGCGGAGTCACCTAGTGCAG”: 6630 fluorescence intensity (a.u.); for “CAAAATTATCTAATTGATGACTATTTCTAAATACACATCACGGAGTCACCTAGTGCAG”: 41800 fluorescence intensity (a.u.).
